NPC1 prom act = qHTS Assay for NPC1 Promoter Activators | Huh7 NPC1 promoter luciferase reporter, 24 h | Potency, µM (highest dose often 9.22 µM), for inactives: top-dose activation, most hits filed as activators | hit rate 2.4% among 320,000; also: % of control where 0% means no effect; nearly all actives have a fitted effect of over 60% in size
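Luminescence read-out of NPC1 promoter-driven luciferase in stably transfected Huh7 cells; compounds delivered in DMSO and left 24 h at 37C, 5% CO2, qHTS titration format.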
SMN2 splice up = qHTS Assay for Enhancers of SMN2 Splice Variant Expression | HEK293 SMN2-luciferase splicing reporter, luminescence, 30-36 h | Potency, µM (top dose mostly 46.1 µM), for the others: at the highest dose activity change, positive = activation, usual class: activators | hit rate 2.8% among 210,000; also: % of control where 0% means no effect; nearly all actives have a fitted effect of over 55% in size
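HEK293 cells carry an SMN2 minigene-luciferase reporter in which exon 7 inclusion puts luciferase in frame. Cells were seeded at 2000 cells/well, attached for 10-12 hours, then exposed to compounds for 30-36 hours at 37C before ONE-Glo luminescence.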
FLuc modulator = qHTS profiling assay for firefly luciferase inhibitor/activator using purifed enzyme and Km concentrations of substrates (counterscreen for miR-21 project) | Luciferin 4-monooxygenase (Photinus pyralis), P08659 | purified FLuc, Km substrates, luminescence inhibition | Potency, µM (doses to about 57.5 µM), without a hit: at the top dose activity change, negative = inhibition, hits mostly inhibitors | hit rate 6.9% among 360,000 | AID 588342, 2011;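 also: plate controls were vehicle for no effect and reference inhibitor for full effect; nearly all actives have a fitted effect of over 55% in size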
Target sequence (P08659 whole entry, looked up): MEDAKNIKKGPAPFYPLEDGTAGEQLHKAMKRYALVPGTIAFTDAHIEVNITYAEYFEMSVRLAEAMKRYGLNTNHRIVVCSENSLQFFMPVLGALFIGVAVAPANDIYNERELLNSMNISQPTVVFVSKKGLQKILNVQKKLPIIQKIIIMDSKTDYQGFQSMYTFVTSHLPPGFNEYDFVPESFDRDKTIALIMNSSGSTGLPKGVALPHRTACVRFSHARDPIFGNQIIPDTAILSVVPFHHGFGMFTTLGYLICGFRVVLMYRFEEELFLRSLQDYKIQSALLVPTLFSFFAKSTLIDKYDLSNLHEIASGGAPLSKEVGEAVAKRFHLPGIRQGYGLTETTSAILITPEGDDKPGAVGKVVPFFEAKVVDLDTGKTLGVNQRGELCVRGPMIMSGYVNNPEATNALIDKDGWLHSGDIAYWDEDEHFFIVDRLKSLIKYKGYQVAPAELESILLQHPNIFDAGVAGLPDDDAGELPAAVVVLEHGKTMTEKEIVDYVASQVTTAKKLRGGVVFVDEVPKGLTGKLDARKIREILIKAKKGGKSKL
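Purified P. pyralis luciferase, 10 nM final, with Km-level 10 uM D-luciferin and 10 uM ATP in 50 mM Tris acetate pH 7.5, 10 mM Mg acetate, 0.01% Tween-20, 0.05% BSA; 6-point qHTS titration about 60 µM downward; luminescence read.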
Rab9 promoter act = qHTS Assay for Rab9 Promoter Activators. Huh7 Rab9 promoter-luciferase reporter, luminescence, 24 h. Potency, µM (top dose mostly 9.22 µM), for the others: top-dose activation, negative = inhibition, usual class: activators. hit rate 2.8% among 320,000; also: % of control where 0% means no effect; nearly all actives have a fitted effect of over 60% in size
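Promoter activation is measured as luciferase luminescence in Huh7 cells stably transfected with a Rab9 promoter–luciferase construct, following 24 h compound exposure at 37 °C and 10 min reagent incubation at ambient temperature.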
ELG1 genotox = qHTS screen for small molecules that induce genotoxicity in human embryonic kidney (HEK293T) cells expressing luciferase-tagged ELG1 | HEK293T ELG1-luciferase reporter, luminescence, 16 h | Potency, µM (highest dose often 46 µM), inactives show at the highest dose activity change, positive = activation, usual class: activators | hit rate 1.3% among 330,000 | AID 504466, 2011; also: % of control where 0% means no effect; nearly all actives have a fitted effect of over 60% in size
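Step 1: seed 2,000 HEK293T ELG1-luciferase cells per well. Step 2: add compound or DMSO, incubate 16 hr at 37 °C. Step 3: ONE-Glo, 30 min at room temperature, read luminescence.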
ELG1 repair inh = qHTS screen for small molecules that inhibit ELG1-dependent DNA repair in human embryonic kidney (HEK293T) cells expressing luciferase-tagged ELG1; HEK293T ELG1-luciferase reporter, luminescence, 16 h; DNA damage induced by 5-fluorouridine; Potency, µM (doses to about 46.1 µM), for the others: at the top dose activity change, negative = inhibition, hits mostly inhibitors; hit rate 2.3% among 330,000; also: % is scaled to controls: 0 for no effect and ±100 for the full control effect; nearly all actives have a fitted effect of over 55% in size
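In this reporter screen, reduction of luminescence relative to DMSO vehicle indicated activity. Compounds and 5-fluorouridine were added together to 2,000 cells per well, incubated for 16 hr at 37 °C, then developed with ONE-Glo.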
* = called active by the depositor; u = inconclusive; x = no result shown. Compounds with a hit are over-represented: about 9.2% of the library has one in this group of screens. Calls follow the shape of the dose curve; as a rule, active = well fitted curve in the direction sought with a large enough effect; inconclusive = small, poorly fitted or top-dose-only effect, or another doubt; inactive = no such curve, though single readings can be large; an effect the other way counts as inactive or inconclusive. Potency is read from the fitted curve at half-maximal effect.

SMILES	NPC1 prom act	SMN2 splice up	FLuc modulator	Rab9 promoter act	ELG1 genotox	ELG1 repair inh
COc1cccc(NC(=O)/C=C/c2ccc([N+](=O)[O-])cc2)c1	u	x	6µM*	u	11%	u
COc1cccc(-c2csc(N3CCN(CC(=O)Nc4ccc5c(c4)OCO5)CC3)n2)c1	0%	-41%	-13%	-2%	-6%	u
O=C(NCCCn1ccnc1)c1cc(-c2cccnc2)nc2ccc(Br)cc12	-5%	7%	u	4%	-8%	-8%
Cc1ccc(S(=O)(=O)NCc2ccccc2)cc1C(=O)NC1CCC(C)CC1 (centres undefined)	u	x	u	1.3µM*	u	u
O=C(Nc1nnc(C2CCCO2)s1)c1ccc(Br)cc1 (centres undefined)	3.5µM*	27%	u	u	u	u
Cc1ccc(SSc2cc(C)ccc2N)c(N)c1	1.1µM*	x	4.8µM*	0.79µM*	15%	u
CSc1cccc(NC(=O)c2ccc3c(c2)CCCN3S(C)(=O)=O)c1	x	-11%	12µM*	x	x	x
Cc1ccnc(NC(=O)CCCc2ccccc2)c1	u	u	24µM*	u	18%	u
O=C(Nc1cccc(Br)c1)c1ccc2c(c1)SC1=NS(=O)(=O)CCN12	8%	x	1%	-2%	-1%	u
CCOc1ccc(OCCC(=O)N2CCN(S(=O)(=O)c3cccc(F)c3)CC2)cc1	-3%	x	6%	-2%	-2%	u
O=S(=O)(NC(=NCc1ccccc1)c1ccccc1)c1ccccc1	-34%	x	-2%	-5%	0%	15%
CC(/C=C/C(=O)c1ccc(C)cc1)=C\c1ccccc1	u	-26%	4.3µM*	u	18%	u
CCC1Oc2ccc(C)cc2N(CC(=O)N2CCN(c3ccccc3OC)CC2)C1=O (centres undefined)	x	x	-15%	x	x	x
N/C(=N\OC(=O)C1CCCCC1)c1cccnc1	7%	-8%	19µM*	6%	3%	22%
Cc1cccc(C(=O)OCC(=O)N2CCCCCC2)c1	u	x	19µM*	u	u	u
CCOC(=O)Cc1cc(=O)n2[nH]c(-c3ccccc3)cc2n1	1%	22%	u	12%	5%	u
CN(CC(=O)Nc1ccc(F)c(F)c1F)C(=O)c1ccc(-n2cncn2)cc1	-8%	x	x	-3%	0%	-1%
CN(C)c1nc(N(C)C)nc(N(C#N)CN2C(=O)c3ccccc3S2(=O)=O)n1	2%	-7%	-3%	3%	-5%	3%
Cn1nc(-c2ccc(Cl)cc2)c2cc(C(=O)N3CCN(C(=O)c4ccco4)CC3)sc21	7%	-3%	-11%	-4%	-6%	8.2µM*
Cc1ccc(C(=O)N(CCc2ccccc2)Cc2ccccc2)cc1S(=O)(=O)N1CCCCC1	1%	x	3%	1%	-9%	u
O=C(NC(=S)Nc1ccc(N2CCOCC2)c(Cl)c1)c1cccs1	u	-9%	19µM*	u	3%	-6%
N=c1c2c(n(Cc3ccccc3)c3c1CCC3)CCC2	-25%	-38%	-3%	-39%	-1%	2.9µM*
COc1cc(/C=N/NC(=S)NCCc2ccccc2)cc(OC)c1OC	-1%	x	27µM*	-3%	4%	u
O=C(Nc1ccn(Cc2ccccc2)n1)c1cccc(Cn2cc([N+](=O)[O-])cn2)c1	4%	-13%	15µM*	4%	-7%	u
Cc1cc(O)c(-c2n[nH]c3c2C(c2cccc(O)c2)N(Cc2cccnc2)C3=O)cc1Cl (centres undefined)	-4%	20µM*	8%	2%	3%	u
SMILES	NPC1 prom act	SMN2 splice up	FLuc modulator	Rab9 promoter act	ELG1 genotox	ELG1 repair inh
CC(=O)Nc1nc2ccc(Br)cc2s1	3.2µM*	8%	17µM*	2.8µM*	u	u
CC1(C)Cc2c(sc3nc(N/N=C/c4ccccc4)[nH]c(=O)c23)CO1	3%	-40%	u	22%	2%	2%
Cc1cc(C)nc(N/N=C/c2ccccc2)n1	-1%	20%	-19%	u	3%	0%
O=C(c1ccco1)N1CCC[C@@]2(CCN(C(c3ccccc3)c3ccccc3)C2)C1	x	-21%	x	x	x	x
COc1ccc(CC(=O)Nc2ccc(-c3ccc4nnc(C)n4n3)cc2)cc1OC	-11%	18µM*	0%	-19%	21µM*	u
COc1cc(/C=C2/C(=O)NN(c3ccc(Cl)cc3)C2=O)cc(OC)c1O	0%	x	12µM*	-2%	0%	5%
O=C(Nc1ccc(F)c(Cl)c1)C1CCCCC1	1%	x	-18%	7%	-1%	3%
CCN1CCC(N(Cc2ccc3c(c2)OCO3)C(=O)Nc2cc(Cl)ccc2C(=O)OC)CC1	x	x	1%	x	x	x
O=c1[nH]c2ccccc2c2nc3ccccn3c12	u	14%	17µM*	u	u	u
Cc1nc2ccccn2c1-c1ccnn1S(=O)(=O)c1ccc(F)cc1	-19%	x	-1%	-17%	-9%	18µM*
Cc1ccc(C(=O)Cn2nnc3ccccc32)cc1C	1.4µM*	u	4.8µM*	0.79µM*	u	u
CSc1nsc(SC)c1C(=O)NC(=O)Nc1cccnc1	-3%	x	-1%	0%	1%	5%
Nc1nc2ccccc2n1C(=O)c1ccco1	u	13µM*	11µM*	2.5µM*	u	u
COc1ccc(Cl)cc1NC(=O)CSc1nc(-c2ccccc2)c2ccccc2n1	x	6%	4%	x	x	x
CC1C(=O)N2CCCc3cc(NC(=O)c4ccccc4F)cc1c32 (centres undefined)	-4%	x	-24%	0%	u	u
COc1ccc(OC)c(-c2csc(NC(=O)c3ccc(F)cc3)n2)c1	u	x	11µM*	6%	7%	u
COc1ccc2c(c1)CCc1c(C(=O)N3CCCCCC3)noc1-2	1.6µM*	u	7.6µM*	2.8µM*	u	u
CCc1ccc(-c2nc(CN3CCC(C(=O)NCCc4ccc(Cl)cc4)CC3)c(C)o2)cc1	x	9%	5%	x	x	x
CCCCn1c(N)c(N(CCC(C)C)C(=O)C2CCN(C(=O)c3ccccc3C)CC2)c(=O)[nH]c1=O	-7%	x	9%	0%	-2%	u
O=C(O)Cc1sc(-c2ccccc2)nc1-c1ccccc1	2%	-2%	u	2%	0%	12%
O=C(Nc1cccc(-c2nc3ccccc3c(=O)o2)c1)c1ccccc1	2%	-30%	-4%	1%	5%	4%
Cc1cc(SCC(=O)c2ccc(Cl)cc2)nc(=O)[nH]1	1.3µM*	x	4.8µM*	1.6µM*	u	u
O=C(CSc1nnc(-c2ccc3c(c2)OCCO3)o1)N1CCCC1	u	u	6.7µM*	2.5µM*	u	u
